Source: PubChem
Sm TGR inh – qHTS Assay for the Inhibitors of Schistosoma Mansoni Peroxiredoxins | Schistosoma mansoni thioredoxin glutathione reductase (TGR), Q962Y6 | Potency, µM (series often up to 114 µM), hits mostly inhibitors | purified TGR, DTNB reduction, TNB absorbance 405 nm | AID 485364, 2010 | 360,000 tested, 3% active; active = well fitted inhibition curve with a large enough effect; inconclusive = small, poorly fitted or top-dose-only effect; inactive = no such curve, though single readings can be large or run the other way; note: nearly all actives have a fitted effect of over 60% in size
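Kinetic colorimetric format: TGR-catalysed, NADPH-driven DTNB reduction monitored via TNB absorbance. Enzyme dispensed at 20 nM; compound exposure 15 min at room temperature before reaction start.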
VACV mCherry inh – qHTS for Stage-Specific Inhibitors of Vaccinia Orthopoxvirus: mCherry Reporter Primary qHTS | Potency, µM (series often up to 36.5 µM), usual class: inhibitors | AID 720579, 2013 | Vaccinia virus mCherry reporter infection, fluorescence | 310,000 tested, 0.63% active; calls by dose curve; tested in A549 cells; note: nearly all actives have a fitted effect of over 35% in size
LASV entry inh – qHTS for Inhibitors of binding or entry into cells for Lassa Virus; Lassa virus pseudotype entry inhibition, cell reporter; Potency, µM (highest dose often 37.9 µM), usual class: inhibitors; 300,000 tested, 1.2% active; calls by dose curve; tested in HEK293 cells; note: nearly all actives have a fitted effect of over 50% in size
Marburg entry inh – qHTS for inhibitors of binding or entry into cells for Marburg Virus; Marburg virus pseudotyped entry inhibition, cell reporter; Potency, µM (series often up to 37.8 µM), actives largely listed as inhibitors; 300,000 tested, 1.8% active; calls by dose curve; tested in HEK293 cells
VACV Venus inh – qHTS for Stage-Specific Inhibitors of Vaccinia Orthopoxvirus: Venus Reporter Primary qHTS. Vaccinia virus Venus reporter expression, fluorescence. Potency, µM (doses to about 36.5 µM), hits mostly inhibitors. 330,000 tested, 0.46% active; calls by dose curve; tested in A549 cells; note: nearly all actives have a fitted effect of over 30% in size
FMDV antiviral – High Throughput Screening for Foot and Mouth Disease Virus Antivirals; FMDV antiviral cell-based qHTS; Potency, µM (titrated, usually from 57.9 µM), hits mostly inhibitors; 410,000 tested, 1.2% active; calls by dose curve; tested in HEK293T cells; note: read-out not given here; nearly all actives have a fitted effect of over 45% in size
Hits are given with their value; n = inactive; u = inconclusive; x = no result given; ! = not confirmed by another sample; [ ] = remark or other dose. The list is not random: actives were taken first. Their share in the collection is about 5.4%.

SMILES	Sm TGR inh	VACV mCherry inh	LASV entry inh	Marburg entry inh	VACV Venus inh	FMDV antiviral
O=C1c2ccc(Oc3cccc([N+](=O)[O-])c3)cc2C(=O)N1c1ccccn1	n	x	x	x	x	n
O=C(NC(=S)Nc1ccccn1)c1ccccc1	n	n	x	x	n	n
CS(=O)(=O)c1ccc(C(=O)Nc2nc(-c3ccco3)c(-c3ccco3)s2)cc1	3.55µM	n	n	n	n	u
Cc1ccc(/C=C/C(=O)N2CCN(S(=O)(=O)c3cccs3)CC2)o1	8.9µM	x	x	x	x	n
CC(=O)Oc1ccc(-c2ccc(C(=O)Nc3cccc(S(=O)(=O)N4CCOCC4)c3)cc2)cc1	n	16µM	u	u	u	u
CC(=O)c1cc(-c2ccc(F)cc2)n(CCC(=O)Nc2nc3c(C)cccc3s2)c1C	n	n	n	x	n	n
COC(=O)c1c(SC)nc2ccccc2c1OCc1ccccc1C	n	n	n	x	n	u
O=C1NC(=S)N(Cc2ccco2)C(=O)/C1=C\c1cccs1	3.5µM	x	x	x	x	x
S=C(Nc1ccc(Cl)c(Cl)c1)NC1CCN(Cc2ccccc2)CC1	n	x	u	u	14.1µM	14.1µM
CC(=O)OC[C@]12CCC(C)=C[C@H]1O[C@@H]1[C@H](O)[C@@H](OC(C)=O)[C@@]2(C)[C@]12CO2	n	u	x	x	3.16µM	u
Cn1c2ccccc2c(=O)c2ccc(C#CC3(N)CCCCC3)cc21	n	n	x	x	u	n
Cc1nc(-c2cccc(NC(=O)Nc3ccc([N+](=O)[O-])cc3)c2)no1	n	u	u	x	u	14.1µM
CCc1ccc(NC(=O)Nc2cn(C)c(=O)c3ccccc23)cc1	n	n	n	x	n	n
COc1ccc(NC(=O)c2c(Nc3ccccc3)sc(C(=O)c3ccc(F)cc3)c2N)cc1	n	u	12.6µM	6.31µM	u	u
CN(C)C(=O)Nc1ccccc1CC[N+](=O)[O-]	n	n	n	n	n	n
CC(C)[C@@H](OCc1ccccc1)[C@H](C)C=NOC[C@@H](O)[C@H]1O[C@@H]2OC(C)(C)O[C@H]2[C@@H]1O	x	x	n	n	x	x
Cc1ccc(S(=O)(=O)N(C(=O)c2ccncc2)c2ccc(OC(=O)c3ccncc3)c3ccccc23)cc1	20µM	n	u	u	n	n
COc1cc(C(C[N+](=O)[O-])c2c(C)cc3ccccn23)ccc1O (stereo unspecified)	17.8µM	n	x	n	n	22.4µM
N=C(N)SCc1ccccn1	n	n	n	u	n	n
CCN(CC)c1ccc(/C=N/NC(=O)c2c[nH]c3ccccc23)cc1	n	u	11.2µM	n	u	n
CN(C)c1oc(-c2ccccc2[N+](=O)[O-])nc1C#N	35µM	x	x	x	x	n
O=C(COc1ccccc1)N/N=C/c1sc(=O)n(Cc2cccc(C(=O)O)c2)c1Cl	35µM	n	n	n	n	n
COc1cccc(CNCCc2c[nH]c3ccccc23)c1	u	u	u	11µM	n	n
CCOC(=O)c1ccc(CC(=O)c2ccc(O)c(O)c2O)o1	u	n	n	u	n	n
C=CC[C@H](c1ccc(F)cc1)N(CC(C)C)S(=O)(=O)C=C	x	n	x	x	n	x
SMILES	Sm TGR inh	VACV mCherry inh	LASV entry inh	Marburg entry inh	VACV Venus inh	FMDV antiviral
Cn1c(=O)c2c(nc(NCc3ccco3)n2CCc2ccccc2)n(C)c1=O	n	x	n	u	u	20µM
O=C(COC(=O)c1cc(-c2ccc(Cl)s2)nc2ccccc12)NCc1ccco1	7.9µM	x	n	u	n	n
O=C(CS(=O)(=O)c1cccc2nsnc12)NCc1ccc(Cl)cc1	n	n[7.34 µM]	u	x	n[7.34 µM]	n
Cc1ccc(Cn2c(=O)n(-c3cccc(C(F)(F)F)c3)c(=O)c3c(C)c(C)sc32)c(C)c1	n	n	n	n	n	n
Cc1ccc(Nc2sc(C(=O)c3ccc(F)cc3)c(N)c2S(=O)(=O)c2ccc(C)cc2)cc1	n	n	1.12µM	x	n	n
Cc1cnc(-n2ncc(C(=O)NCc3ccncc3)c2C(C)C)nc1-c1ccc(F)cc1	x	n	x	x	n	n
